Test systems include NCI-H23 lung; NCI-H226 lung; NCI-H322M lung; HOP-62 NSCLC; NCI-H460 lung; HOP-92 NSCLC; NCI-H522 lung; A549/ATCC NSCLC; 786-0 renal; COLO 205 colon.
Common to all, as to assay: NCI-60 one-dose screen, 48 h (100 = growth as untreated, 0 = no growth, -100 = all killed)
Conditions in all cases: 10 µM unless noted

Structures are written as SMILES. About 83,000 compounds went through this panel and 20% of them were active in at least one assay; those are over-represented in the sample as a whole.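 Single-concentration screen, 48 h exposure, 96-well plates. Endpoint: percent growth. Below 10 = active.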 Unmarked numbers belong to inactive results. Active and inactive are the calls of the source.

For `CCCCC(=O)OCC1OC(n2cnc3c(=S)nc[nH]c32)C(OC(=O)CCCC)C1OC(=O)CCCC` (stereo not given), the growth in the experiment with NCI-H23 lung was 27.5%; in the experiment on NCI-H226 lung, 31.4%; in the experiment with NCI-H322M lung it was 36.4%; with HOP-62 NSCLC, 25.4%; in the experiment with NCI-H460 lung, 30.3%; in the experiment on HOP-92 NSCLC it was 20.2%. Moreover, the growth is 34.5% with NCI-H522 lung, 39.8% with A549/ATCC NSCLC, 20.5% with 786-0 renal and 38.8% in the experiment with COLO 205 colon.

Regarding `O=C(CN(C(=O)Cn1c(=O)n2nnnc2c2ccccc21)c1ccccc1C(F)(F)F)Nc1ccc(C(F)(F)F)cc1`, the growth in the experiment on NCI-H23 lung was 103%; with NCI-H226 lung it was 104%; in the experiment with NCI-H322M lung, 107%; in the experiment with HOP-62 NSCLC, 107%; with NCI-H460 lung, 105%; in the experiment on HOP-92 NSCLC it was 92.8%. The growth with NCI-H522 lung is 98%; in the experiment with A549/ATCC NSCLC it was 104%; in the experiment on 786-0 renal it was 103%; in the experiment with COLO 205 colon it was 112%.

`C#Cc1cccc(NC(=O)c2ccccc2NC(=O)CCl)c1`: the growth in the experiment with NCI-H23 lung was 64.4% [8.25 µM]; with NCI-H226 lung it was 50.1% [8.25 µM]; in the experiment with NCI-H322M lung it was 99.3% [8.25 µM]; in the experiment on HOP-62 NSCLC it was 75.8% [8.25 µM]; in the experiment on NCI-H460 lung, 98.3% [8.25 µM]; with HOP-92 NSCLC, 77.4% [8.25 µM]. In addition, the growth was 10.6% [8.25 µM] with NCI-H522 lung, 92.7% [8.25 µM] in the experiment with A549/ATCC NSCLC, 87.5% [8.25 µM] in the experiment on 786-0 renal and 114% [8.25 µM] with COLO 205 colon.

Regarding `COc1ccc(C2Nc3c(c(C(C)(C)C)nn3-c3ccccc3)C(=O)CS2)cc1` (stereo not given), the growth in the experiment on NCI-H23 lung is 99.6%; with NCI-H226 lung, 98.2%; in the experiment on NCI-H322M lung it was 104%; in the experiment on HOP-62 NSCLC, 106%; in the experiment on NCI-H460 lung, 106%; with HOP-92 NSCLC, 91.7%. In addition, the growth was 84.5% in the experiment with NCI-H522 lung, 89.3% in the experiment with A549/ATCC NSCLC, 113% in the experiment with 786-0 renal and 103% in the experiment on COLO 205 colon.

Consider `CCN(CC)c1ccc(-c2cc(-c3cc(OC)c(OC)c(OC)c3)nc(N3CCOCC3)c2C#N)cc1`, for which the growth with NCI-H23 lung is 56.2%; in the experiment on NCI-H226 lung it was 8.07% (active); in the experiment on NCI-H322M lung, 52.9%; with HOP-62 NSCLC, -40.5% (active); in the experiment with NCI-H460 lung, -1.44% (active); with HOP-92 NSCLC, -1.28% (active). Moreover, the growth in the experiment with NCI-H522 lung is -15.6% (active); with A549/ATCC NSCLC, 21.5%; with 786-0 renal, 0.298% (active); in the experiment on COLO 205 colon it was 5.62% (active).

As to `Cc1nn(-c2cc(=O)[nH]c3ccc(Cl)cc23)c(N)c1C#N`, the growth is 93.8% in the experiment on NCI-H23 lung; 81.3% in the experiment with NCI-H226 lung; 98.2% with NCI-H322M lung; 94.9% in the experiment with HOP-62 NSCLC; 101% in the experiment on NCI-H460 lung; 104% in the experiment on HOP-92 NSCLC. In addition, the growth is 93.3% in the experiment on NCI-H522 lung, 108% with A549/ATCC NSCLC, 106% with 786-0 renal and 119% in the experiment with COLO 205 colon.

As for `O=[N+]([O-])c1ccc2c(c1)Cc1cc(F)ccc1-2`, the growth was 105% with NCI-H23 lung; 99.4% in the experiment on NCI-H226 lung; 95.6% with NCI-H322M lung; 106% in the experiment with HOP-62 NSCLC; 106% in the experiment on NCI-H460 lung; 80.2% with HOP-92 NSCLC. In addition, the growth is 104% with NCI-H522 lung, 88.5% with A549/ATCC NSCLC, 95.4% in the experiment on 786-0 renal and 107% in the experiment with COLO 205 colon.

With `CCOC(=O)c1sc2nc(-c3cccc(O)c3)nc(N3CCOCC3)c2c1C`, the growth was 69.3% in the experiment on NCI-H23 lung; 82.8% in the experiment on NCI-H226 lung; 70.7% in the experiment with NCI-H322M lung; 68.5% with HOP-62 NSCLC; 68.2% in the experiment on NCI-H460 lung; 30.8% in the experiment on HOP-92 NSCLC. Besides, the growth in the experiment with NCI-H522 lung is 46.1%; in the experiment with A549/ATCC NSCLC it was 47.4%; with 786-0 renal it was 67.7%; with COLO 205 colon it was 105%.

With `COc1cc(/C=C/C(=O)c2c(C)oc3nc[nH]c(=O)c23)cc(OC)c1OC`, the growth in the experiment on NCI-H23 lung was 68.9%; in the experiment on NCI-H226 lung it was 92.1%; with NCI-H322M lung, 85.8%; with HOP-62 NSCLC, 101%; with NCI-H460 lung it was 83.7%; in the experiment with HOP-92 NSCLC, 96.4%. For the same compound, the growth in the experiment with NCI-H522 lung was 47.7%; with A549/ATCC NSCLC it was 81.6%; in the experiment on 786-0 renal, 94.3%; in the experiment on COLO 205 colon, 95.4%.

In the case of `C(=N/Nc1ncc(-c2cc3cc(-c4ccccc4)ccc3o2)s1)/c1cccs1`, the growth in the experiment on NCI-H23 lung was 99.9%; in the experiment on NCI-H226 lung, 104%; with NCI-H322M lung it was 33.8%; with HOP-62 NSCLC, 118%; in the experiment with NCI-H460 lung it was 7.38% (active); with HOP-92 NSCLC, 105%. Also, the growth was 86.1% in the experiment with NCI-H522 lung, 13.3% in the experiment with A549/ATCC NSCLC, 101% in the experiment on 786-0 renal and 72.4% with COLO 205 colon.

Regarding `Cc1ncc(C(=O)Nc2ccc(CN3CCN(C)CC3)c(C(F)(F)F)c2)cc1C#Cc1cnc2cccnn12`, the growth with NCI-H23 lung is -38.4% (active); in the experiment on NCI-H226 lung, -56.8% (active); in the experiment with NCI-H322M lung, -1.83% (active); in the experiment on HOP-62 NSCLC it was 4.59% (active); with NCI-H460 lung, -53.1% (active); in the experiment on HOP-92 NSCLC, -4.77% (active). Moreover, the growth in the experiment on NCI-H522 lung is -18.9% (active); in the experiment with A549/ATCC NSCLC it was -2.38% (active); in the experiment on 786-0 renal, 1.06% (active); in the experiment with COLO 205 colon it was -41.5% (active).

In the case of `Cn1c(=O)[nH]c(=O)c2nc(CCC(=O)NCCC(=O)O)c(=O)[nH]c21`, the growth with NCI-H23 lung was 97.5%; in the experiment on NCI-H226 lung it was 88.3%; with NCI-H322M lung, 100%; in the experiment with HOP-62 NSCLC it was 105%; in the experiment with NCI-H460 lung it was 103%; with HOP-92 NSCLC it was 98.2%. Also, the growth is 96.5% in the experiment on NCI-H522 lung, 103% in the experiment with A549/ATCC NSCLC, 109% in the experiment with 786-0 renal and 109% in the experiment on COLO 205 colon.

As for `COc1cc(C)c(C2C(C#N)=C(N)Oc3n[nH]c(-c4cccs4)c32)cc1C(C)C` (stereo not given), the growth is 93.9% in the experiment with NCI-H23 lung; 101% in the experiment on NCI-H226 lung; 108% in the experiment with NCI-H322M lung; 96.8% in the experiment with HOP-62 NSCLC; 107% in the experiment on NCI-H460 lung; 99.7% with HOP-92 NSCLC. Moreover, the growth was 91.2% in the experiment with NCI-H522 lung, 86.7% in the experiment on A549/ATCC NSCLC, 103% in the experiment with 786-0 renal and 118% with COLO 205 colon.
